# In PubChem BioAssay AID687031 (Broad Institute, 2013):
# Out of some 1,400 compounds screened, about 50 (4%) were called active. Not all results are given here. Entries with a potency or affinity are not part of this list. Values without a mark were called inactive.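 The calls were made as follows: active = fitted curve reaches 30% CPE protection at or below the top valid dose, with every test run called active; inconclusive = test runs disagree, some active and some not; inactive = every test run inactive, including effects in the wrong direction.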
# Assay: Dengue virus 2 cytopathic effect protection, dose response, BHK-21 cells, ATP luminescence, cherry-pick (AID 687031);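 also: 0% = infected DMSO wells and 100% = uninfected cell wells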
# Details: BHK-21 DENV2 CPE protection, 5 d; series mostly up to 19.5 µM; CPE protection (higher = active): at the top concentration
row,Structure (SMILES),CPE protection (higher = active)
1,Cc1cnc(CNC(=O)C2CCC(=O)N(Cc3ccc(Cl)cc3)C2)[nH]1 (stereo unspecified),-5.86%
2,ClC(CCN1CCN(Cc2ccccc2)CC1)c1ccccc1 (stereo unspecified),0.446%
3,Cc1cccc(N(CC(=O)NC(C)(C)C)C(=O)CNC(=O)c2cccs2)c1C,-10.1%
4,CS(=O)(=O)N1CCc2cc(C(=O)N3CCN(c4ccccc4)CC3)ccc21,14.1%
5,CC1CCN(C(=O)COC(=O)c2cc3ccccc3oc2=O)CC1,29.4%
6,CCOC(=O)N1CCC(NCCNC(=O)c2ccc(F)c(F)c2)CC1,-26.1%
7,Cc1noc(C)c1NC(=O)N(C)C[C@@H]1Oc2c(NS(=O)(=O)c3ccccc3)cccc2C(=O)N([C@@H](C)CO)C[C@@H]1C,1.59%
8,CCNC(=O)C1(C)CCN(Cc2noc(-c3c(C)noc3C)n2)C1 (stereo unspecified),2.45%
9,O=C(NC1CCCCC1)N[C@H]1C=C[C@@H](CC(=O)N2CCOCC2)O[C@@H]1CO,15.7%
10,O=C(C[C@H]1C=C[C@H](NS(=O)(=O)c2ccccc2)[C@H](CO)O1)N1CCC(Cc2ccccc2)CC1,-16.4%
11,CCN(c1ccccc1)S(=O)(=O)c1ccc(OC)c(NC(=O)C2CCC2)c1,-14.6%
12,Cc1cccc(OCC(=O)NNC(=O)C2CCCCC2C(=O)O)c1 (stereo unspecified),-36.8%
13,c1ccc(-c2ccc(OCCN3CCOCC3)cc2)cc1,6.91%
14,CN1CCN(CCOc2ccc(-c3ccccc3)cc2)CC1,-14.5%
15,Cc1cc(=O)oc2cc(OCCSCCN3CCCC3)ccc12,-9.74%
16,O=C(NCc1cc(C(F)(F)F)cc(C(F)(F)F)c1)C1CC(c2cccc(F)c2)=NO1 (stereo unspecified),1.22%
17,O=C(C[C@@H]1CC[C@H]2[C@@H](COC[C@@H](O)CN2C(=O)c2ccncc2)O1)NCc1ccc(-c2ccccc2)cc1,-12.4%
18,CCCC[C@@H]1CNC(=O)C(=O)N1CCCCC1CCCCC1,1.63%
19,CCC(=O)Nc1ccc2c(c1)C(=O)N(C)[C@@H]1CC[C@H](CC(=O)N[C@@H](C)c3ccccc3)O[C@@H]1CO2,30.3%
20,O=C(NCCN1CCCC1)[C@H]1N[C@H]2c3ccc(-c4ccccc4)c(=O)n3C[C@H]2[C@@H]1CO,4.15%
21,O=C(NCc1ccccc1F)[C@H]1N[C@H]2c3ccc(-c4ccccc4F)c(=O)n3C[C@H]2[C@@H]1CO,22.1%
22,O=C(c1cc(-c2ccccc2)n[nH]1)N1CCN(S(=O)(=O)c2ccccc2)CC1,8.57%
23,COCCn1nnnc1C(c1cc2cc(C)ccc2[nH]c1=O)N1CCN(C2CCCCC2)CC1 (stereo unspecified),9.44%

row,Structure (SMILES),CPE protection (higher = active)
1,CCN(CC(=O)Nc1c(F)cccc1F)C(=O)c1cccc(S(=O)(=O)NCc2ccccc2)c1,-0.434%
2,CCN(CC(=O)Nc1cc(Cl)ccc1-n1cncn1)Cc1nc2ccccc2c(=O)[nH]1,1.83%
3,C[C@@H]1CN([C@H](C)CO)C(=O)Cc2cc(NC(=O)Cn3cnnn3)ccc2O[C@@H]1CN(C)Cc1ccc(C(=O)Nc2ccccc2N)cc1,21.3% [at 18 µM]
4,CCCN1CCC(NC(=O)CC2C(=O)NCCN2Cc2cccc(OC)c2)CC1 (stereo unspecified),7.2%
5,Cc1cnc(CN(C)C(=O)CC2C(=O)NCCN2Cc2cccc(F)c2F)[nH]1 (stereo unspecified),12.8%
6,COc1ccc(C(CCN2CCOCC2)c2c(OC)cc(OC)c3c(C)cc(=O)oc23)cc1 (stereo unspecified),27.1%
7,CN1C[C@@H]2[C@@H]3C(=O)N(Cc4ccccc4)C(=O)[C@@H]3[C@](C)(C1=O)N2C(=O)c1ccc(C(C)(C)C)cc1,8.78%
8,O=C(c1ccccc1Cc1ccccc1)N1CCN(S(=O)(=O)c2ccccc2)CC1,0.551%
9,Cc1ccc(S(=O)(=O)N2CCN(C(=O)COC(=O)Cc3ccc(Cl)cc3)CC2)c(C)c1,-8.53%
10,O=C1[C@@H](Oc2ccccc2)[C@@H](c2ccncc2)N1c1ccncc1,-3.03%
11,Cc1ccc2ccc(C(Nc3ccccc3)c3ccccc3)c(O)c2n1 (stereo unspecified),-6.24%
12,Cc1ccc(CNC(=O)C2CCC(=O)N(CCc3ccccn3)C2)s1 (stereo unspecified),-1.35%
13,Cc1cccc(N2CCN(C(C(=O)NCc3ccccc3)c3ccc(F)cc3)CC2)c1C (stereo unspecified),-8.34%
14,CC1(C)CC(=O)N(CC(=O)O)c2ccccc2S1(=O)=O,-20.4%
15,CCNC(=O)C[C@H]1CC[C@@H]2[C@H](COC[C@H](O)CN2Cc2ccc(Cl)c(Cl)c2)O1,12.1%
16,Cc1noc(C)c1S(=O)(=O)Nc1ccc2c(c1)C(=O)N([C@H](C)CO)C[C@H](C)[C@H](CN(C)C(=O)Nc1ccccc1)OCCCC[C@@H](C)O2,7.27%
17,Cc1noc(C)c1S(=O)(=O)Nc1ccc2c(c1)C(=O)N([C@@H](C)CO)C[C@@H](C)[C@@H](CN(C)C(=O)Nc1ccccc1)OCCCC[C@@H](C)O2,34% [at 10 µM]
18,CNc1cc(-c2ccc(O)cc2C)ncn1,-18%
19,O=C(C1CCOCC1)N1CC[C@@H]2[C@H]1c1cc(-c3cccc(F)c3)ccc1N[C@@H]2CO,-4.08%
20,O=C(C1CC1)N1CC[C@@H]2[C@H]1c1cc(-c3ccc(F)cc3)ccc1N[C@@H]2CO,19.9%
21,Cc1ccc(S(=O)(=O)c2nnn3c2nc(N2CCOCC2)c2ccccc23)cc1C,18.2%
22,CCCN(CC(=O)Nc1ccccc1C)C(=O)C1CCN(S(=O)(=O)c2ccc(C)c(C)c2)CC1,6.3%
23,CCC(C)(C)C1CCc2[nH]nc(C(=O)NCc3ccccn3)c2C1 (stereo unspecified),13.8% [at 10 µM]

row,Structure (SMILES),CPE protection (higher = active)
1,O=C(NCc1ccccn1)C(=O)NCC1OCCN1S(=O)(=O)c1ccc(Br)cc1 (stereo unspecified),-4.64%
2,COc1ccc(CN(C)C[C@H]2OCCCC[C@@H](C)Oc3ccc(NC(=O)NC(C)C)cc3C(=O)N([C@H](C)CO)C[C@H]2C)cc1,13.6% [at 21 µM]
3,CN1c2ccc(-c3cccc(F)c3)cc2[C@H]2[C@H](CCN2C(=O)Cc2cccnc2)[C@H]1CO,-9.94%
4,O=C(C1CCOCC1)N1C[C@@H]2[C@H](c3ccccc31)[C@H](CO)N2C(=O)c1ccccc1,-12.7%
5,CC(C)NC(=O)N1C[C@H]2[C@@H](c3ccccc31)[C@@H](CO)N2C(=O)c1ccccn1,6.1%
6,COc1ccc2ccccc2c1/C=N/NC(=O)c1ccccc1F,3.87%
7,Cc1ccccc1S(=O)(=O)N1CC[C@H]2[C@@H](CO)N(C)c3ccc(Br)cc3[C@H]21,2.06%
8,CCOc1ccc2[nH]c3ncccc3c(=O)c2c1,-4.21%
9,CC1(C(=O)NCc2cccs2)Cc2c(-c3cccc(C(F)(F)F)c3)ccnc2O1 (stereo unspecified),17%
10,CCc1nnc(NC(=O)c2ccc(F)c(S(=O)(=O)N3CCCCC3)c2)s1,-19.2%
11,CN(C)CC(=O)Nc1ccc2c(c1)[C@H]1C[C@H](CC(=O)NC3CCCCC3)O[C@@H](CO)[C@H]1O2,0.976%
12,O=C(C[C@H]1C[C@@H]2c3cc(NC(=O)CC4CC4)ccc3O[C@@H]2[C@H](CO)O1)NCc1ccccc1,-5.22%
13,Cc1ccc(NCC(=O)N/N=C/c2cccc(Br)c2)cc1,7.97%
14,CCCCCC(=O)N1C[C@@H](n2cc(C3CC3)nn2)[C@H](O)C[C@@H]1c1ccccc1,-7.51%
15,Cc1ccccc1CN1C(=O)CN(S(C)(=O)=O)CC1(C)C(=O)NCc1ccccc1 (stereo unspecified),-24.2%
16,COCCNC(=O)C1CCC(CNS(=O)(=O)c2ccc(F)cc2)CC1 (stereo unspecified),-10.5%
17,CC(=O)Nc1cccc(C(=O)OC(C)C(=O)NC(=O)NC2CCCCC2)c1 (stereo unspecified),-3.28%
18,CCOC(=O)C1=C(C)NC(=O)NC1c1ccc(N(C)C)cc1 (stereo unspecified),-0.681%
19,N#C[C@@H]1[C@H](c2ccc(-c3ccccc3F)cc2)[C@H](CO)N1C(=O)C1CC1,-0.808% [at 21 µM]
20,Cc1ccc(S(=O)(=O)N2CCOCC2)cc1NC(=O)CN(C)CC(=O)Nc1cccc(F)c1,-5.13%
21,CCN(CC(=O)Nc1c(F)cccc1F)C(=O)C1CCN(S(=O)(=O)c2ccc(F)cc2)CC1,-5.16%
22,COc1ccc(-c2cc(C(=O)NCCCN3CCCC3=O)c3ccccc3n2)cc1,-27.2%
23,CSc1cccc(NC(=O)CC2Oc3ccccc3NC2=O)c1 (stereo unspecified),-0.118%

row,Structure (SMILES),CPE protection (higher = active)
1,CCOc1ccc(N(CC(=O)NC2CCCC(C)C2C)S(=O)(=O)c2c(C)noc2C)cc1 (stereo unspecified),-13.2%
2,Cn1c(=O)c2[nH]c(CCCCc3nc4ccccc4[nH]3)nc2n(C)c1=O,6.76%
3,COc1ccc(CC(N)c2csc(NC(=O)c3ccc(OC)cc3)n2)cc1 (stereo unspecified),-8.87%
4,Nc1ccc(CC(N)c2csc(Nc3cc(Oc4ccccc4)ncn3)n2)cc1 (stereo unspecified),-9.32%
5,CC(C)SCc1cc(N2CCCC2)nc(-c2ccccc2)n1,-9.75%
6,COc1ccccc1-c1noc2c1C(=O)N(Cc1cn(Cc3ccccc3)nn1)CC2,6.91%
7,COc1ccc2ccccc2c1-c1sc(Nc2ccccc2)n[n+]1-c1ccc(F)cc1,-20%
8,CNC[C@@H]1OCCCC[C@H](C)Oc2ccc(NS(=O)(=O)c3c(C)noc3C)cc2C(=O)N([C@@H](C)CO)C[C@@H]1C,4.03%
9,O=C(NCc1cccs1)c1cccc(Nc2nc3ccc(Br)cc3[nH]2)c1,-1.49%
10,CC1CCCCC12NC(=O)N(CC(=O)NCc1cccs1)C2=O (stereo unspecified),2.88%
11,CN(Cc1ccccc1)CC1CCCN(CCc2ccccc2F)C1 (stereo unspecified),3.08%
12,CC(C)Cc1ccc(C(C)C(N)=NCCc2ccccc2)cc1 (stereo unspecified),21.7%
13,CCN(C)C1CN(Cc2cn(Cc3ccc(F)cc3)nn2)S(=O)(=O)C1 (stereo unspecified),-3.5%
14,CCOc1ccc(Oc2nc(NCC(C)C)nc(OC)n2)nn1,-24.7%
15,NS(=O)(=O)c1ccc(CCNC(=O)C2CCCN2C(=O)c2cccs2)cc1 (stereo unspecified),-11.5%
16,O=C(NC(C(=O)N1CCCC1C(=O)NC1CCCC1)c1ccccc1)c1cccs1 (stereo unspecified),-11.5%
17,CCC(=O)N1CC2(C1)CN(C(=O)Nc1ccc(F)cc1)[C@H](CO)c1c2c2ccc(OC)cc2n1C,5.8%
18,Cc1ccc(-c2nc(N3CCN(C)CC3)c3ccccc3n2)cc1,12.5%
19,COc1ccc(/C=N/NC(=O)c2nc(-c3ccccc3)n(-c3ccccc3)n2)cc1OC,6.48%
20,CCCNC(=O)C[C@H]1CC[C@@H]2[C@H](COC[C@H](O)CN2C(=O)CC)O1,36.8%
21,CCNC(=O)C[C@H]1CC[C@H]2[C@@H](COC[C@H](O)CN2C(=O)c2cccnc2)O1,24.6%
22,Cc1ccc(SCCN2CCC(NC(=O)OCc3ccccc3)CCC2=O)cc1 (stereo unspecified),-8.36%
